# Source: PubChem BioAssay
# IL-1B inflam inh: inhibitors of inflammasome signaling (IL-1 beta secretion); THP-1 LPS/ATP IL-1B secretion, AlphaLISA, 16 h; hits give low values; activity change, % at 57.5 µM; hit rate 4.7% among 360,000; AID 743279; in the data active means activity change below about -50%; inconclusive means mostly about -30% to -49%
#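 THP-1 cells pretreated 1 hr with compounds (up to 57.5 uM final), then stimulated with LPS (250 ng/mL final) plus ATP (1.25 mM final); secreted IL-1B measured by AlphaLISA after 16 hr, decreased signal indicating inhibition.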
# ALOX12 inh: blocks human arachidonate 12S-lipoxygenase; P18054; purified 12hLO, xylenol orange hydroperoxide absorbance; hit rate 1.1% among 580,000; Potency, µM (series often up to 108 µM), without a hit: at the top dose activity change, negative = inhibition, most hits filed as inhibitors; further: potency means the concentration at half of the fitted maximal effect
# Target sequence (P18054 whole entry, looked up): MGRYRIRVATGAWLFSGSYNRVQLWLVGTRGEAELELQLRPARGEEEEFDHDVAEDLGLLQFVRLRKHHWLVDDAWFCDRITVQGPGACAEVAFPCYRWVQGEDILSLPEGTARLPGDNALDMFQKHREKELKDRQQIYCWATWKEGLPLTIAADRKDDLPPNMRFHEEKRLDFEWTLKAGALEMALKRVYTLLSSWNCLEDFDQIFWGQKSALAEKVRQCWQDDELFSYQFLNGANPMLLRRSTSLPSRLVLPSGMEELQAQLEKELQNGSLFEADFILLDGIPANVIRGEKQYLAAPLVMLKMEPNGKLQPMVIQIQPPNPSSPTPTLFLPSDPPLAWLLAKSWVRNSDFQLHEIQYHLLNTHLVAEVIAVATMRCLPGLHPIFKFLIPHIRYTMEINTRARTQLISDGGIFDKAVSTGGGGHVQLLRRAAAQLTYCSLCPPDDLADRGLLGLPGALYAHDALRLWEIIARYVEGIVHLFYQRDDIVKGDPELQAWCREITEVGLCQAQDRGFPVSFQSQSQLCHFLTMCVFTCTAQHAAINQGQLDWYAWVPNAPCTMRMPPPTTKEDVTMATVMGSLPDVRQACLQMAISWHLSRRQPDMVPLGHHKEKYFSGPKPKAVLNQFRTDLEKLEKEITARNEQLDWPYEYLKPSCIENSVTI
#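 Purified human 12hLO (150 nM final) in 25 mM Hepes, 0.01% Triton X-100, pH 7.0 was preincubated 15 min at room temperature with compound. Then 40 uM arachidonic acid was added, 30 min. Hydroperoxide was read by Fe-XO absorbance ratio 573/405 nm.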
# DT40 TDP1 no CPT: qHTS for Inhibitors of human tyrosyl-DNA phosphodiesterase 1 (TDP1): qHTS in cells in absence of CPT. DT40 Tdp1-/- hTDP1 cells, no CPT, ATP luminescence, 48 h. Potency, µM (highest dose often 46.2 µM), for inactives: at the highest dose activity change, negative = growth inhibition, usual class: inhibitors. hit rate 15% among 420,000. AID 686978, 2013; further: potency means the concentration at half of the fitted maximal effect; nearly all actives have a fitted effect of over 55% in size
#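 Chicken DT40 Tdp1-/- cells stably complemented with human TDP1 were seeded at 400 cells/well with DMSO in place of 20 nM camptothecin. After compound pinning, cells grew at least 48 hr at 37 °C; viability read by CellTiter-Glo luminescence.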
# DT40 TDP1 CPT: DT40-hTDP1 cell growth loss with CPT | chicken DT40 Tdp1-/-;hTDP1 cells + 20 nM CPT, ATP luminescence, 48 h | Potency, µM (titrated, usually from 46.2 µM), inactives show at the highest dose activity change, negative = growth inhibition, hits mostly inhibitors | hit rate 12% among 420,000; further: potency means the concentration at half of the fitted maximal effect; nearly all actives have a fitted effect of over 55% in size
#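 Cell growth measured by CellTiter-Glo luminescence after a minimum 48 h, 37 C compound exposure with 20 nM CPT in Tdp1-knockout DT40 cells stably expressing hTDP1, seeded 400/well; qHTS titration format.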
# HT1080NT lethal: kills 2HG-producing HT-1080-NT fibrosarcoma cells; HT-1080-NT fibrosarcoma viability, CellTiter-Glo ATP luminescence, 48 h; Potency, µM (titrated, usually from 46.1 µM), without a hit: at the top dose activity, negative = less viability, usual class: cytotoxic; hit rate 1.6% among 360,000;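 further: NT is the 2HG producing partner of a matched IDH1 knockdown line; potency means the concentration at half of the fitted maximal effect; 0% = DMSO-treated cells and -100% = media-only wells without cells; nearly all actives have a fitted effect of over 55% in size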
#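 Read-out is CellTiter-Glo luminescence after 10 minutes at room temperature, following 48 hours' compound treatment of HT-1080-NT cells (750 cells/well, RPMI, 5% FBS, 37 degrees C).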
# HT1080 IDH1KD tx: HT-1080 IDH1 knockdown cell toxicity (counter line); AID 686971; HT-1080 IDH1 knockdown viability, ATP luminescence, 48 h; hit rate 2% among 360,000; Potency, µM (series often up to 46.1 µM), inactives show at the highest dose activity, negative = toxicity, usual class: cytotoxic;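 further: potency means the concentration at half of the fitted maximal effect; 0% = DMSO wells and -100% = cell-free medium wells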
#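 Viability of IDH1-knockdown HT-1080 fibrosarcoma cells was assessed by CellTiter-Glo after 48 h at 37 °C with titrated compound; concentration-effect curves were classified by fit quality and response size.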
# The depositor's hits bear a star; i = inactive; ? = inconclusive; . = not tested or not shown. This is one part of a sample in which hits are shown more often than they occur. Unless noted, the call rests on the fitted dose curve; in most records, active means well fitted curve in the direction sought with a large enough effect; inconclusive means small, poorly fitted or top-dose-only effect, or another doubt; inactive means no such curve, though single readings can be large; an effect the other way counts as inactive or inconclusive. Unless noted, on the % scale 0 is the no-effect control and ±100 the full control effect.
SMILES,IL-1B inflam inh,ALOX12 inh,DT40 TDP1 no CPT,DT40 TDP1 CPT,HT1080NT lethal,HT1080 IDH1KD tx
C[S+](=O)([O-])c1ccc(-c2cc3c(ccn3Cc3ccncc3)c(N3CCOCC3)n2)cc1,.,14%,.,.,.,.
CCOC(=O)c1[nH]c2c(c1-c1ccccc1)C(=O)CC(c1ccc(OCC)cc1)C2 (stereo not given),-14,340%,-1%,-25%,-17%,-21%
c1ccc(-c2nn[nH]n2)cc1,6,-1%,-26%,-2%,16%,?
CCOC(=O)C1(C)Oc2ccccc2C(C(=O)OC)=C1C(=O)OC (stereo not given),24,38%,16µM*,?,8%,1%
O=C(NCC1CC1)[C@@H]1[C@@H](CO)[C@@H]2Cn3c(cccc3=O)[C@@H]2N1Cc1cccc(F)c1,.,-12%,.,.,.,.
Cc1cccc(Cn2c(N3CCOCC3)nc3c2c(=O)[nH]c(=O)n3C)c1,.,-6%,.,.,.,.
CC(=O)Nc1ccc(NC2=C(C(=O)Nc3ccc(C)cc3)S(=O)(=O)c3ccccc32)cc1,.,-29%,.,.,.,.
COc1ccc(CCC(=O)NCCc2csc(-c3ccc(C(F)(F)F)cc3)n2)cc1,.,-14%,.,.,.,.
CCN(c1ccccc1)S(=O)(=O)c1cccc(C(=O)NCC(c2ccco2)N2CCCCC2)c1 (stereo not given),-55*,0%,16µM*,?,-27%,?
CCC(=O)Nc1ccc(OCC(=O)N(CC)CC2CCOCC2)cc1,.,7%,.,.,.,.
Cc1ccccc1OCCCCn1c(CO)nc2ccccc21,-21,0%,10µM*,9.2µM*,?,-25%
CC1CC(C)CN(S(=O)(=O)c2cccc(C(=O)N3CCN(c4ccc(F)cc4)CC3)c2)C1 (stereo not given),-22,0%,21µM*,?,-2%,-23%
O=C(NCc1ccc(Cl)c(Cl)c1)c1cc(C2CCCCN2C(=O)c2ccccc2)on1 (stereo not given),?,?,13µM*,18µM*,-5%,-14%
CCN1C(=O)C(CC(=O)Nc2ccc(F)cc2)N(CCCN2CCN(c3ccc(F)cc3)CC2)C1=S (stereo not given),?,12%,15µM*,15µM*,29µM*,?
CSc1cccc(NS(=O)(=O)c2ccc3c(c2)CCN3C(C)=O)c1,-12,19%,3.7µM*,9.2µM*,-23%,-26%
CCOC(=O)C(NC(=O)NCc1ccccc1)(OCC)C(F)(F)F (stereo not given),0,-14%,23µM*,?,-11%,0%
O=C(Nc1ccc([C@H]2OCC(=O)N(Cc3ccccc3)[C@@H]2CO)cc1)c1ccc2c(c1)OCO2,.,21%,.,.,.,.
COc1cccc(OCC(O)CN2CCN(C(c3ccccc3)c3ccccc3)CC2)c1 (stereo not given),-7,?,13µM*,?,-10%,-12%
Cc1ccc(CNc2ncnc3c2nc2n3CCCC2)cc1,.,-10%,?,?,.,.
COc1ccc(C(O)C2c3c(cc4c(c3OC)OCO4)CCN2C)c(CO)c1OC (stereo not given),.,11%,.,.,.,.
CCOC(=O)C1=C(CSc2nc(-c3ccncc3)ccc2C#N)OC(N)=C(C#N)C1c1ccc(OC)cc1 (stereo not given),-29,0%,16µM*,?,1%,9%
COc1cc(-c2nc(-c3ccc4c(c3)-c3ccccc3S4(=O)=O)c(-c3ccccc3)[nH]2)cc(OC)c1OC,-5,?,7.3µM*,18µM*,-9%,0%
Cc1cc(SCC(=O)Nc2ccc(C(N)=O)cc2)nc2ccccc12,.,-44%,.,.,.,.
Clc1ccc(CN2C3=NCCCN3c3ccccc32)cc1Cl,.,-14%,15µM*,-120%,?,?
COc1cccc(N2CCN(S(=O)(=O)c3cc(-c4cc(C)no4)ccc3C)CC2)c1,.,-15%,18µM*,?,.,.
SMILES,IL-1B inflam inh,ALOX12 inh,DT40 TDP1 no CPT,DT40 TDP1 CPT,HT1080NT lethal,HT1080 IDH1KD tx
O=C(NNc1c2ccccc2nc2ccccc12)c1ccc(O)cc1O,-51*,-7%,16µM*,?,?,?
CC(C)Cn1c(N)c(C(=O)COC(=O)c2cccnc2Cl)c(=O)n(C)c1=O,21,6%,10µM*,?,7%,9%
CCN(CC)CCOC(=O)c1ccc(NC(=O)c2ccc(Cl)c(S(=O)(=O)N3CCCCCC3)c2)cc1,-69*,?,?,21µM*,?,?
Cc1ccc(C)c(/C=C/C(=O)c2ccccc(=O)c2O)c1,-64*,20µM*,6.5µM*,10µM*,?,15µM*
CCN(CC)C(=O)N1c2ccccc2CC(N(CC)CC)c2ccccc21 (stereo not given),-20,-7%,5.8µM*,7.3µM*,-20%,-26%
Cc1ccc2oc(C(=O)Nc3nnc(C(C)C)s3)cc(=O)c2c1,.,-10%,.,.,.,.
C#CCOCCOCCOCCNc1nc(N2CCN(C(=O)CCCCCCCCCCNC(=O)[C@H]([C@@H](C)CC)n3cc(CCCCCN)nn3)CC2)nc(N2CCN(C(=O)CCCCCCCCCCNC(=O)[C@H](CO)n3cc(CCCCCN)nn3)CC2)n1,-83*,.,?,?,?,?
CC(C)CNC(=O)CC(c1cccc(F)c1)c1cn(C)c2ccccc12 (stereo not given),.,10%,.,.,.,.
CSc1nc2sc3c(c2c(=O)n1C)CCCC3,25,-11%,?,-24%,-2%,20%
O=C(CCN1CCN(c2ccccc2F)CC1)c1ccc(Br)cc1,-2,.,2.9µM*,2.6µM*,?,?
CCOCc1nc(C2CCCN(C(=O)Cc3cccc(F)c3)C2)no1 (stereo not given),.,58%,.,.,.,.
